# Where “and” joins values, the source holds several entries; their conditions need not be identical. Equal values may be shown once. The panel holds about 79,000 compounds, 15% with a hit somewhere; the sample as a whole holds those more often. Calls of active or inactive are those of the source. Cut-off read from the data, not from the text of the source: active = growth inhibition above about 70%; inactive = the rest.
# Assay: NCI Yeast Anticancer Drug Screen. Data for the mlh1 rad18 strain (AID 175)
# Details: S. cerevisiae mlh1 rad18 strain growth inhibition; at 50.0 µM; stronger effect = higher value
# Summary of the method: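 Compound-treated yeast growth, normalised to vehicle controls. Strain bears defined DNA repair mutations.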
row,Compound,growth inhibition
1,CC(=O)OC(OC(C)=O)c1ccc2ccc3cccc4ccc1c2c34,71.7% (active)
2,C[N+]1=C(/C=C\c2ccc(O)c3ccccc23)C(C)(C)c2ccccc21,43.7% (inactive)
3,OCC(O)C(O)C(O)C(O)CNCC(O)C(O)C(O)C(O)CO (configuration not stated),17.4% (inactive) and 21% (inactive) and 20.8% (inactive)
4,NCC(=O)NC(CO)C(=O)O (configuration not stated),-3.35% (inactive) and -12.8% (inactive) and -9.4% (inactive)
5,CCCCC(O)CCCC,-7.1% (inactive)
6,Nc1ccc(O)c2ccccc12,91% (active)
7,O=C1CCC(Cc2ccc(C(F)(F)F)cc2)C(=O)N1 (configuration not stated),6.6% (inactive)
8,CCCCCCCC[N+](C)(C)Cc1ccc(C[N+](C)(C)CCCCCCCC)cc1,86% (active)
9,CC(C)(N)COB(c1ccccc1)c1ccccc1,99.5% (active)
10,CCCCC(Oc1cc(C(C)(C)C)c(O)c(C(C)(C)C)c1)C(=O)O (configuration not stated),98.9% (active)
11,CCCCCCCCN(CCCCCCCC)Cc1ccc(Br)cc1,99.5% (active)
12,CCc1cc2c(c3c1C(=O)CC3)C(C)(C)CCC2,5% (inactive)
13,FC(F)(F)c1ccc(Cl)c(NC(=S)SC2CCCCC2)c1,98.4% (active)
14,NC(N)=Nc1ccc(Cc2ccc(N=C(N)N)cc2)cc1,-39% (inactive)
15,Nc1ccc(S(=O)(=O)O)c2ccccc12,-12.8% (inactive) and -40% (inactive) and 8.1% (inactive)
16,Nc1ccc(-c2cccc(-c3ccccc3)c2)cc1,97.6% (active)
17,COc1cc(CSc2ccc(O)cc2)cc(OC)c1OC,82.3% (active)

# From PubChem BioAssay (NCI)
